Test results published in PubChem BioAssay (NCI).
The panel holds about 83,000 compounds, 20% with a hit somewhere; the sample as a whole holds those more often.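 A percent growth of 40 corresponds to 60% growth inhibition; 0 means no net growth; -100 means all cells died. Active threshold: below 10.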 Calls of active or inactive are those of the source.

System: HCC-2998 colon
Assay: NCI-60 one-dose screen, 48 h (100 = growth as untreated, 0 = no growth, -100 = all killed)
Conditions: 10 µM unless noted

| SMILES | growth |
| --- | --- |
| COC(=O)[C@@H](Cc1c[nH]c2ccccc12)NC(=O)CCCCOc1cc(O)c2c(=O)cc(-c3ccccc3)oc2c1 | 96.5% (inactive) |
| CCOC(=O)c1cnc2c(-c3ccc(Cl)c(Cl)c3)cnn2c1 | 85% (inactive) |
| O=C(Nc1cccc(Cl)c1)Nc1nc2cc([N+](=O)[O-])ccc2o1 | 39% (inactive) |
| CCOP(=O)(OCC)OC[C@]12CCC(C)(C)CC1C1=CC[C@@H]3[C@@]4(C)CCCNC(C)(C)[C@@H]4CC[C@@]3(C)[C@]1(C)CC2 (stereo partly drawn) | 26.6% (inactive) |
| CS(=O)(=O)c1ccc(/C(=N/N=C(N)N)c2ccc(Cl)cc2)cc1 | 91.2% (inactive) |
| O=c1nc(Nc2ccc([N+](=O)[O-])cc2O)sc2ccccc12 | 62.4% (inactive) |
| O=C1C(SCc2ccccc2)=C(Cl)CN1c1ccc(Cl)cc1 | 95.9% (inactive) |
| CCCC/C(=C\c1ccc(O)c(O)c1)C(=O)NC(Cc1ccccc1)C(=O)C(=O)NCCc1ccc(OC)cc1 (stereo not drawn) | 102% (inactive) |
| COc1ccc(-c2cc(-c3ccc(N4CCOCC4)cc3)n3c(n2)nc2ccccc23)cc1OC | 110% (inactive) |
| C#C[C@]1(O)CC[C@H]2[C@@H]3CC=C4c5sc(Nc6ccc(C)cn6)nc5CC[C@]4(C)[C@H]3CC[C@@]21C | 19.2% (inactive) |
| CS(=O)(=O)c1ccc(/C(=N/N=C(N)N)c2ccc(F)cc2)cc1 | 90.3% (inactive) |
| CC(=O)Nc1ccccc1-c1nc2ccccc2s1 | 99.7% (inactive) |
| COc1ccc(/C=N/NC(=O)c2c(N)nn(C)c2Nc2ccccc2)cc1Oc1ccccc1 | 101% (inactive) |
| C=C(C)[C@@H]1CC[C@]2(COP(=O)(OCC)OCC)CC[C@]3(C)[C@H](CC[C@@H]4[C@@]5(C)CC[C@H](OP(=O)(OCC)OCC)C(C)(C)[C@@H]5CC[C@]43C)[C@@H]12 | 19.9% (inactive) |
| N#Cc1c(-c2cccs2)cc(-c2cnccn2)nc1SCC(=O)N/N=C/c1ccccc1 | 71% (inactive) |
| COc1cccc2c1[C@H](OC)[C@]13O[C@@]1(C2=O)[C@H](O)[C@H](C)[C@@](O)(C(=O)[C@@H]1O[C@H]1C)[C@@H]3O | -79.3% (active) |
| C#CCN(C)CCCOc1ccc(NCc2ccc(C(=O)NO)cc2)cc1Cl | 32.7% (inactive) |
| CCN(CC)c1ccc(/C=N/NC(=O)c2ccc(NS(C)(=O)=O)cc2)cc1 | 45.7% (inactive) |
| COc1ccc2c(c1)c(-c1nnc(N)nc1-c1c[nH]c3ccc(F)cc13)cn2C | 74.6% (inactive) |
| Cc1ccc(S(=O)(=O)NCCCNc2nccc(-c3[nH]c(-c4ccccc4)nc3-c3ccc(F)c(O)c3)n2)cc1 | 127% (inactive) |

| SMILES | growth |
| --- | --- |
| COc1ccc(-c2c(C(N)=O)c(N)n(Cc3nc4ccccc4[nH]3)c(=O)c2C#N)c(OC)c1 | 110% (inactive) |
| Brc1ccc2[nH]cc(-c3nn4cc(-c5nccs5)nc4s3)c2c1 | 36.7% (inactive) |
| CNc1sc(S(=O)(=O)NC)nc1S(=O)(=O)c1ccc(C)cc1 | 103% (inactive) |
| COc1ccc(C(=NNS(=O)(=O)c2ccc(C)cc2)c2ccccc2)cc1OC | 102% (inactive) |
| N#Cc1c(-c2cccs2)cc(-c2cnccn2)nc1SCC(=O)N/N=C/c1ccncc1 | 109% (inactive) |
| Cc1ncn(-c2ccc(/C=N/Nc3ccnc4cc(Cl)ccc34)cc2)c1C | -44.5% (active) |
| C#Cc1nc(/C=C/C(=O)NO)cs1 | 111% (inactive) |
| CCS(=O)(=O)Nc1ccc(C(=O)CC2(O)C(=O)Nc3ccccc32)cc1 (stereo not drawn) | 100% (inactive) |
| C1=CC(c2nn3c(-c4ccccc4)nnc3s2)=Cc2ccccc2O1 | 97% (inactive) |
| Cc1[nH]c(C(=O)Nc2ccc(C(N)=O)cc2N2CCOC(C)C2)c(Cl)c1Cl (stereo not drawn) | 105% (inactive) |
| O=C(/C=C/c1ccccc1)c1cccc(O)c1 | 111% (inactive) |
| COC(=O)CCCNCCCn1ccc2cc(NCc3cccc(-c4ccccc4)c3C)ccc21 | 90.2% (inactive) |
| C/C(=N\NC(=O)/C=C/CC(=O)O)c1nnn(-c2ccc([N+](=O)[O-])cc2)c1C | 105% (inactive) |
| O=C(/C=C/c1ccc(F)cc1)Nc1cccc2cccnc12 | 88% (inactive) |
| CC(C)NC(=O)c1cc(-c2ccc(NC(=O)Nc3ccc(F)cc3)cc2)nc2cccnc12 | 108% (inactive) |
| O=C(/C=C/c1cccc(C(F)(F)F)c1)Nc1cccc(C(F)(F)F)c1 | 57.4% (inactive) |
| Clc1ccc(CSc2nnc(-c3ccc(Cl)cc3)n2-c2ccccc2)cc1 | 95.8% (inactive) |
| COc1ccc(/C=N/N=C(/c2ccccc2)c2ccc3nc(-c4ccc(Cl)cc4)[nH]c3c2)cc1 | 89.6% (inactive) |
| N#Cc1cnc2ccc(-c3cnc4n[nH]nc4c3)cc2c1N1CCc2cc(F)c(Cl)cc21 | 22.5% (inactive) |

System: KM12 colon
Assay: as above
Conditions: 10 µM unless noted

| SMILES | growth |
| --- | --- |
| COC(=O)[C@@H](Cc1c[nH]c2ccccc12)NC(=O)CCCCOc1cc(O)c2c(=O)cc(-c3ccccc3)oc2c1 | 95.3% (inactive) |
| CCOC(=O)c1cnc2c(-c3ccc(Cl)c(Cl)c3)cnn2c1 | 57.5% (inactive) |
| O=C(Nc1cccc(Cl)c1)Nc1nc2cc([N+](=O)[O-])ccc2o1 | 26.5% (inactive) |
| CCOP(=O)(OCC)OC[C@]12CCC(C)(C)CC1C1=CC[C@@H]3[C@@]4(C)CCCNC(C)(C)[C@@H]4CC[C@@]3(C)[C@]1(C)CC2 (stereo partly drawn) | 88.7% (inactive) |
| CS(=O)(=O)c1ccc(/C(=N/N=C(N)N)c2ccc(Cl)cc2)cc1 | 72% (inactive) |
| O=c1nc(Nc2ccc([N+](=O)[O-])cc2O)sc2ccccc12 | 23.9% (inactive) |
| O=C1C(SCc2ccccc2)=C(Cl)CN1c1ccc(Cl)cc1 | 99.1% (inactive) |
| CCCC/C(=C\c1ccc(O)c(O)c1)C(=O)NC(Cc1ccccc1)C(=O)C(=O)NCCc1ccc(OC)cc1 (stereo not drawn) | 97.9% (inactive) |
| COc1ccc(-c2cc(-c3ccc(N4CCOCC4)cc3)n3c(n2)nc2ccccc23)cc1OC | 99% (inactive) |
| C#C[C@]1(O)CC[C@H]2[C@@H]3CC=C4c5sc(Nc6ccc(C)cn6)nc5CC[C@]4(C)[C@H]3CC[C@@]21C | -35.5% (active) |
| CS(=O)(=O)c1ccc(/C(=N/N=C(N)N)c2ccc(F)cc2)cc1 | 58.2% (inactive) |
| CC(=O)Nc1ccccc1-c1nc2ccccc2s1 | 105% (inactive) |
| COc1ccc(/C=N/NC(=O)c2c(N)nn(C)c2Nc2ccccc2)cc1Oc1ccccc1 | 92.7% (inactive) |
| C=C(C)[C@@H]1CC[C@]2(COP(=O)(OCC)OCC)CC[C@]3(C)[C@H](CC[C@@H]4[C@@]5(C)CC[C@H](OP(=O)(OCC)OCC)C(C)(C)[C@@H]5CC[C@]43C)[C@@H]12 | 54.2% (inactive) |
| N#Cc1c(-c2cccs2)cc(-c2cnccn2)nc1SCC(=O)N/N=C/c1ccccc1 | 33.2% (inactive) |
| COc1cccc2c1[C@H](OC)[C@]13O[C@@]1(C2=O)[C@H](O)[C@H](C)[C@@](O)(C(=O)[C@@H]1O[C@H]1C)[C@@H]3O | -31.1% (active) |
| C#CCN(C)CCCOc1ccc(NCc2ccc(C(=O)NO)cc2)cc1Cl | 24.2% (inactive) |
| CCN(CC)c1ccc(/C=N/NC(=O)c2ccc(NS(C)(=O)=O)cc2)cc1 | 18.1% (inactive) |
| COc1ccc2c(c1)c(-c1nnc(N)nc1-c1c[nH]c3ccc(F)cc13)cn2C | 22.9% (inactive) |
| Cc1ccc(S(=O)(=O)NCCCNc2nccc(-c3[nH]c(-c4ccccc4)nc3-c3ccc(F)c(O)c3)n2)cc1 | 83.9% (inactive) |

| SMILES | growth |
| --- | --- |
| COc1ccc(-c2c(C(N)=O)c(N)n(Cc3nc4ccccc4[nH]3)c(=O)c2C#N)c(OC)c1 | 99.8% (inactive) |
| Brc1ccc2[nH]cc(-c3nn4cc(-c5nccs5)nc4s3)c2c1 | 21% (inactive) |
| CNc1sc(S(=O)(=O)NC)nc1S(=O)(=O)c1ccc(C)cc1 | 103% (inactive) |
| COc1ccc(C(=NNS(=O)(=O)c2ccc(C)cc2)c2ccccc2)cc1OC | 105% (inactive) |
| N#Cc1c(-c2cccs2)cc(-c2cnccn2)nc1SCC(=O)N/N=C/c1ccncc1 | 100% (inactive) |
| Cc1ncn(-c2ccc(/C=N/Nc3ccnc4cc(Cl)ccc34)cc2)c1C | -25.8% (active) |
| C#Cc1nc(/C=C/C(=O)NO)cs1 | 56.3% (inactive) |
| CCS(=O)(=O)Nc1ccc(C(=O)CC2(O)C(=O)Nc3ccccc32)cc1 (stereo not drawn) | 101% (inactive) |
| C1=CC(c2nn3c(-c4ccccc4)nnc3s2)=Cc2ccccc2O1 | 85.5% (inactive) |
| Cc1[nH]c(C(=O)Nc2ccc(C(N)=O)cc2N2CCOC(C)C2)c(Cl)c1Cl (stereo not drawn) | 104% (inactive) |
| O=C(/C=C/c1ccccc1)c1cccc(O)c1 | 88.8% (inactive) |
| COC(=O)CCCNCCCn1ccc2cc(NCc3cccc(-c4ccccc4)c3C)ccc21 | 85.9% (inactive) |
| C/C(=N\NC(=O)/C=C/CC(=O)O)c1nnn(-c2ccc([N+](=O)[O-])cc2)c1C | 97.2% (inactive) |
| O=C(/C=C/c1ccc(F)cc1)Nc1cccc2cccnc12 | 95% (inactive) |
| CC(C)NC(=O)c1cc(-c2ccc(NC(=O)Nc3ccc(F)cc3)cc2)nc2cccnc12 | 95.7% (inactive) |
| O=C(/C=C/c1cccc(C(F)(F)F)c1)Nc1cccc(C(F)(F)F)c1 | 24.4% (inactive) |
| Clc1ccc(CSc2nnc(-c3ccc(Cl)cc3)n2-c2ccccc2)cc1 | 92.6% (inactive) |
| COc1ccc(/C=N/N=C(/c2ccccc2)c2ccc3nc(-c4ccc(Cl)cc4)[nH]c3c2)cc1 | 75.8% (inactive) |
| N#Cc1cnc2ccc(-c3cnc4n[nH]nc4c3)cc2c1N1CCc2cc(F)c(Cl)cc21 | 17.4% (inactive) |
